Sampled rows, rich in hits. Any-hit rate of the full collection: about 12%.
USP17 inh = human USP17-like deubiquitinase inhibition; A8MUK1; purified USP17, Ub-rhodamine cleavage fluorescence, 3 h; inhibition, % at 50 µM; 47,000 compounds, 6.5% hits; AID 1645855
USP8 inh = human USP8 deubiquitinase inhibition | AID 1645853 | inhibition, % at 20 µM | 47,000 compounds, 4.2% hits | P40818 | purified USP8, Ub-rhodamine cleavage fluorescence, 30 min
USP7 block = blocks human USP7 ubiquitin-rhodamine cleavage; Q93009; purified USP7, Ub-rhodamine cleavage fluorescence; inhibition, % at 20 µM; 47,000 compounds, 0.3% hits
USP10 block = blocks human USP10 ubiquitin-rhodamine cleavage. Q14694. purified USP10, Ub-rhodamine fluorescence, 60 min. inhibition, % at 20 µM. 47,000 compounds, 1.1% hits. AID 1645856
USP30 block = human USP30 deubiquitinase inhibition | Q70CQ3 | purified USP30, Ub-rhodamine cleavage fluorescence | inhibition, % at 25 µM | 47,000 compounds, 5.3% hits
UCHL1 inh = blocks human UCHL1 ubiquitin-rhodamine cleavage; P09936; purified UCHL1, Ub-rhodamine cleavage fluorescence; inhibition, % at 20 µM; 47,000 compounds, 0.2% hits; AID 1645859
Numbers without * were called inactive. Cut-off read from the data, not from the text of the source: active = inhibition above about 30%; inactive = the rest.

How did C[C@@H](C(=O)NCc1ccc(F)cc1)N1C(=O)N2CCc3c([nH]c4ccccc34)[C@@]2(C)C1=O do in these assays?
USP17 inh: 58.6*; USP8 inh: -7.2; USP7 block: -2.8; USP10 block: 7.0; USP30 block: 46.4*; UCHL1 inh: -3.3

Results for O=C(C1CCC1)N1CC[C@@H]2CN(Cc3ccc(Cl)cc3)S(=O)(=O)[C@@H]2CC1 ?
USP17 inh: -24.1; USP8 inh: -11.6; USP7 block: -16.7; USP10 block: 0.5; USP30 block: -13.9; UCHL1 inh: -3.0

How did O=C(CCCC(=O)c1ccccc1)Nc1ccc(F)cc1Cl do in these assays?
USP17 inh: 30.3*; USP8 inh: 35.1*; USP7 block: -4.0; USP10 block: 7.0; USP30 block: 26.8; UCHL1 inh: 2.8

Results for COc1ccc(Cn2c(SCC(=O)Nc3cc(C)[nH]n3)nc3nccnc3c2=O)cc1 ?
USP17 inh: 48.3*; USP8 inh: 2.9; USP7 block: 5.1; USP10 block: -0.4; USP30 block: 48.9*; UCHL1 inh: 2.3

What do the screens show for `O=C(c1cc(Cl)cc(Cl)c1)N1CC(c2nc(-c3cccnc3)no2)C1`?
USP17 inh: 2.0; USP8 inh: -14.5; USP7 block: -2.9; USP10 block: 0.2; USP30 block: 30.0*; UCHL1 inh: -0.8

What do the screens show for `COc1ccccc1-c1nc2c3c(ncn2n1)Oc1c(c(C)nn1-c1ccccc1)C3c1cccnc1` (centres undefined)?
USP17 inh: 54.2*; USP8 inh: -2.0; USP7 block: 1.1; USP10 block: -2.1; USP30 block: 8.8; UCHL1 inh: 0.1

How did CC(C)[C@@H](NC(=O)C1(c2ccccc2)CCN(C(=O)[C@H]2CSCN2C(=O)OC(C)(C)C)CC1)C(=O)O do in these assays?
USP17 inh: 21.2; USP8 inh: 22.4; USP7 block: 7.0; USP10 block: 2.8; USP30 block: 18.5; UCHL1 inh: 3.7

How did Cc1cccc(CNC(=O)c2cccc(-c3cnc(N4CCCC4)nc3)c2)c1 do in these assays?
USP17 inh: -3.3; USP8 inh: -3.3; USP7 block: 0.8; USP10 block: 6.4; USP30 block: 7.0; UCHL1 inh: 0.6

How did Cc1ccc(C)c(NC(=O)CCCN(C)S(=O)(=O)c2ccc(Cl)cc2)c1 do in these assays?
USP17 inh: 3.7; USP8 inh: -0.3; USP7 block: -2.2; USP10 block: 0.1; USP30 block: 6.7; UCHL1 inh: 3.0

What do the screens show for `O=C(O)C1CCCN(c2cc(C(F)(F)F)nc(-c3ccccn3)n2)C1` (centres undefined)?
USP17 inh: 15.5; USP8 inh: 7.7; USP7 block: 6.1; USP10 block: 0.8; USP30 block: 0.1; UCHL1 inh: -0.4

How did CSCC[C@@H](NC(=O)[C@@H]1CCCN1C(=O)C1(c2ccccc2)CCN(C(=O)OC(C)(C)C)CC1)C(=O)O do in these assays?
USP17 inh: 5.7; USP8 inh: 7.8; USP7 block: 2.8; USP10 block: 2.1; USP30 block: 0.9; UCHL1 inh: 0.0

What do the screens show for `COc1ccc(CC(=O)NC2CC3(CCOCC3)Oc3ccccc32)cc1OC` (centres undefined)?
USP17 inh: 2.2; USP8 inh: -2.0; USP7 block: 7.4; USP10 block: 0.0; USP30 block: 25.3; UCHL1 inh: 2.7

How did Cc1cccc(NC(=O)c2ccn(COc3ccc(F)cc3)n2)n1 do in these assays?
USP17 inh: 17.2; USP8 inh: 0.3; USP7 block: 3.1; USP10 block: 3.8; USP30 block: 3.9; UCHL1 inh: 0.6

Results for COc1ccc(CNC(=O)c2ccccc2N2C(=O)N3CCc4c([nH]c5ccc(OC)cc45)[C@@]3(C)C2=O)cc1 ?
USP17 inh: 44.6*; USP8 inh: 13.6; USP7 block: 8.6; USP10 block: 5.5; USP30 block: 17.9; UCHL1 inh: 4.7

Results for COc1ccc(S(=O)(=O)N(C)C)cc1NC(=O)COC(=O)c1ccccc1 ?
USP17 inh: 43.3*; USP8 inh: -3.7; USP7 block: 3.6; USP10 block: 4.3; USP30 block: 13.6; UCHL1 inh: 3.2

What do the screens show for `CCN(CC)C(=O)[C@@]1(c2ccc(F)cc2)C[C@H]1COc1ccccc1`?
USP17 inh: 20.9; USP8 inh: 13.4; USP7 block: 2.0; USP10 block: 4.0; USP30 block: 20.8; UCHL1 inh: 3.2

Results for CCCCN1CC(C(=O)Nc2ccc(C(=O)Nc3ccc(OCC)cc3)cc2)CC1=O (centres undefined) ?
USP17 inh: 14.9; USP8 inh: 23.6; USP7 block: 4.8; USP10 block: 10.8; USP30 block: 19.8; UCHL1 inh: 5.4

What do the screens show for `COc1ccccc1CC(=O)Nc1cnc(-c2ccc(C)cc2)nc1`?
USP17 inh: 5.2; USP8 inh: 8.3; USP7 block: 1.4; USP10 block: 6.2; USP30 block: -0.8; UCHL1 inh: 4.7

What do the screens show for `Cn1c(=O)n(CC(=O)Nc2ccc(F)c(Cl)c2)c(=O)c2ccccc21`?
USP17 inh: 1.6; USP8 inh: 15.8; USP7 block: 6.0; USP10 block: 11.6; USP30 block: 5.2; UCHL1 inh: 0.1

What do the screens show for `O=C(Cn1c(=O)c2sccc2n(CC(=O)NCCC2=CCCCC2)c1=O)NCc1ccccc1Cl`?
USP17 inh: 47.6*; USP8 inh: 16.8; USP7 block: 18.0; USP10 block: 37.4*; UCHL1 inh: 1.5

What do the screens show for `C=C(NC(=O)C(=C)NC(=O)c1csc(-c2ccc3c(n2)-c2csc(n2)-c2csc(n2)C(C(C)C2CO2)NC(=O)C(Cc2ccc(O)cc2)NC(=O)c2csc(n2)C(C(O)c2ccccc2)NC(=O)c2nc(sc2C)C(CC(N)=O)NC(=O)c2csc-3n2)n1)C(=O)O` (centres undefined)?
USP17 inh: 68.1*; USP8 inh: 27.4; USP7 block: 19.2; USP10 block: 22.6; USP30 block: 23.8; UCHL1 inh: 3.7

Results for Cc1ccccc1NC(=O)c1cc(-c2cccc([N+](=O)[O-])c2)oc1C ?
USP17 inh: -29.5; USP8 inh: -257.6; USP7 block: -6.5; USP10 block: 8.8; USP30 block: -8.1; UCHL1 inh: 4.8

How did COc1ccc(OC)c(NC(=O)CN2CCC(c3nc4ccccc4[nH]3)CC2)c1 do in these assays?
USP17 inh: -13.8; USP8 inh: -2.0; USP7 block: 11.6; USP10 block: -3.3; USP30 block: -35.6; UCHL1 inh: -6.7

Results for Cc1ccc2ncc(NC(=O)c3ccccc3C)c(=O)n2c1 ?
USP17 inh: -13.8; USP8 inh: -0.1; USP7 block: -0.8; USP10 block: -0.3; USP30 block: 1.6; UCHL1 inh: -1.9

What do the screens show for `COc1ccc(-c2cc3nc([C@@H](C)NC(=O)c4ccc5c(c4)OCO5)nn3cn2)cc1`?
USP17 inh: 19.2; USP8 inh: 32.0*; USP7 block: -33.7; USP10 block: 1.3; USP30 block: 85.2*; UCHL1 inh: 0.5

What do the screens show for `C=Cc1ccc(Cn2cccc(S(=O)(=O)N3CCCC3)c2=O)cc1`?
USP17 inh: 62.7*; USP8 inh: -12.7; USP7 block: 2.8; USP10 block: -6.4; USP30 block: -58.6; UCHL1 inh: -3.1

How did CCn1cnc2c(-c3ccccc3)cn(CC(=O)Nc3ccc4c(c3)OCO4)c2c1=O do in these assays?
USP17 inh: 16.6; USP8 inh: -10.9; USP7 block: -2.8; USP10 block: -2.4; USP30 block: -222.2; UCHL1 inh: -6.5

Results for O=C(c1c(F)cccc1F)N1CC2CCCN2c2ccc(C(F)(F)F)cc21 (centres undefined) ?
USP17 inh: 4.2; USP8 inh: 34.0*; USP7 block: 11.1; USP10 block: -0.5; USP30 block: 3.7; UCHL1 inh: 5.3

Screening data: PubChem BioAssay, Buhrlage Lab, Dana-Farber Cancer Institute and Novartis Institutes for BioMedical Research (Cambridge, Mass)
